The list is not random: actives were taken first. Their share in the collection is about 2.4%.
D2 PAM-1: HTS Assay for Positive Allosteric Modulators of the Human D2 Dopamine Receptor: Primary Screen for Potentiators | HEK293 T-REx D2, calcium flux, EC20 dopamine potentiation | D(2) dopamine receptor (Homo sapiens), P14416 | potentiation, % at 10 µM | 340,000 tested, 0.34% active | AID 485347, 2010;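 active = potentiation over 3 SD above the plate norm, cut at about 30% in these data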
Target sequence (P14416 whole entry, looked up): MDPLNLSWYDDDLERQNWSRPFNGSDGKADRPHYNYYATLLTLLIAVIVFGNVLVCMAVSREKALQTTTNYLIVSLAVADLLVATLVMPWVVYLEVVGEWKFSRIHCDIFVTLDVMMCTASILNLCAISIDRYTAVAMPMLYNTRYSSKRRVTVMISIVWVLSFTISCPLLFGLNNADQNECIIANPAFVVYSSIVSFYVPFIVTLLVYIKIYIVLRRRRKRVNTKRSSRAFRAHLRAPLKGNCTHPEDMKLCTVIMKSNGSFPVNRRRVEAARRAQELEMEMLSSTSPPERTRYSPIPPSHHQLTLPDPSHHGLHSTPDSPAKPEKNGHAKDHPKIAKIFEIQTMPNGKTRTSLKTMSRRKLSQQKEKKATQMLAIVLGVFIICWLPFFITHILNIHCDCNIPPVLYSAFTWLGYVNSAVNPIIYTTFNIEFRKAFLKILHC
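Using a no-wash calcium dye in inducible, force-coupled HEK293 Trex cells expressing D2, we tracked fluorescence each second for 180 s after compound, then for 180 s after EC20 dopamine to detect augmented signalling.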
D2 PAM-2: Beta-Arrestin HTS for Positive Allosteric Modulators of the Human D2 Dopamine Receptor: Potentiators | potentiation, % (test concentration not listed) | AID 624464, 2012 | 360,000 tested, 0.23% active | DiscoveRx D2 beta-arrestin cells, luminescence, 90 min; 100% = 57 uM dopamine signal; in the data active = potentiation above about 50%; inconclusive = mostly about 30% to 49%
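D2 cells co-treated with compound plus 50 nM dopamine (EC20) for 90 min at 37 deg C to detect potentiation. Beta-arrestin recruitment was read as enzyme-fragment luminescence after 1 h at ambient temperature. Full response was set by 57 uM dopamine.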
D2 ag-1: Beta-Arrestin HTS for Positive Allosteric Modulators of the Human D2 Dopamine Receptor: Agonists; 360,000 tested, 0.084% active; activation, % (test concentration not listed); DiscoveRx PathHunter D2 beta-arrestin, luminescence, 90 min; 100% = 57 uM dopamine signal; AID 624465, 2012; in the data active = activation above about 40%; inconclusive = between about 15% and that limit
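Agonist mode: compounds alone added to overnight-plated D2 PathHunter cells for 90 min at 37 C, with 57 uM final dopamine (EC100) defining full response. Beta-arrestin recruitment detected by chemiluminescent reagent, read after 1 h at ambient temperature.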
D2 antag: HTS Assay for Allosteric Antagonists of the Human D2 Dopamine Receptor: Primary Screen for Antagonists; HEK293 TREx D2 cells, calcium flux, dopamine EC80; inhibition, % at 10 µM; 340,000 tested, 2% active; AID 485344, 2010; in the data active = inhibition above about 30%; inactive = below that, where a call was filed
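Tetracycline-induced HEK293 T-REx cells expressing D2 force-coupled to calcium signalling were dye-loaded, exposed to compound for 180 s, then challenged with an EC80 of dopamine; calcium flux was followed kinetically for a further 180 s.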
D2 ag-2: HTS Assay for Allosteric Agonists of the Human D2 Dopamine Receptor: Primary Screen for Agonists; HEK293 T-REx D2 cells, calcium flux agonist mode; 340,000 tested, 0.53% active; D(2) dopamine receptor (Homo sapiens), P14416; activation, % at 2 µM;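 active = activation over 3 SD above normal in the single-dose calcium agonist read, cut at about 30% in these data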
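Agonism scored from kinetic calcium signal (1 read/sec, 180 s) following compound pin transfer, after a 10 s baseline. Cells: HEK293 Trex line expressing inducible D2 receptor coupled to calcium, dye-loaded after overnight culture at 30 C.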
D3 arrestin ag: qHTS of D3 Dopamine Receptor Agonist: D3 Dopamine Receptor B-arrestin Agonist Confirmatory Assay. shares compounds with D2 ag-2. DiscoveRx D3 beta-arrestin cells, luminescence, 90 min. Potency, µM (series often up to 76.9 µM), usual class: activators. 2,300 tested, 4% active. AID 720506, 2013; note: nearly all actives have a fitted effect of over 70% in size
D2 ag-3: qHTS of D3 Dopamine Receptor Agonist: D2 Dopamine Receptor B-arrestin Agonist Counterscreen; DiscoveRx PathHunter D2 beta-arrestin, luminescence, 90 min; response scale: percent relative to full dopamine signal; 2,300 tested, 5.9% active; shares compounds with D2 ag-2; Potency, µM (doses to about 76.9 µM), hits mostly activators; note: nearly all actives have a fitted effect of over 70% in size
Hits are given with their value; 0 = inactive; ? = inconclusive; - = not tested or not shown. Unless noted, calls come from the whole dose curve; as a rule, active = well fitted activation curve with a large enough effect; inconclusive = small, poorly fitted or top-dose-only effect; inactive = flat fitted curve, though single readings scatter.

SMILES	D2 PAM-1	D2 PAM-2	D2 ag-1	D2 antag	D2 ag-2	D3 arrestin ag	D2 ag-3
COC(=O)c1c(NC(=O)CN2C(=O)NC3(CCC(C)CC3)C2=O)sc2c1CCC2 (centres undefined)	0	0	0	0	0	-	-
OC(CNCCc1ccccc1)COc1ccc(OCC(O)CNCCc2ccccc2)cc1 (centres undefined)	-	0	0	-	-	0	0
CC1CCCCN1C(=O)CSc1nc2ccccc2nc1Cc1ccc(Cl)cc1 (centres undefined)	0	-	-	-	0	-	-
COc1ccc(C(CNC(=O)CSc2ccccc2F)N2CCOCC2)cc1 (centres undefined)	0	0	0	0	0	-	-
COc1cc(/C=C/[N+](=O)[O-])ccc1OC(=O)/C=C/c1ccc(F)cc1	0	0	0	0	0	-	-
COc1ccc(C2C=C(c3ccccc3)Nc3nnnn32)cc1 (centres undefined)	0	0	0	-	-	0	0
COc1cc(CCC(C)NCc2ccccc2)ccc1O (centres undefined)	0	0	?	74.9	79.3	0	?
O=C(NCCN1CCN(c2ccccc2)CC1)Nc1ccc(Cl)cc1	0	0	0	82	75	0	?
COC(=O)C1CCN(Cc2nnc(-c3ccccc3)o2)CC1	0	0	?	66	45	4µM	0
CCO[C@@H]1OC(C(=O)O)=C[C@H](c2csc3ccccc23)[C@H]1CCCO	0	0	0	32	0	0	0
COc1cc(CNC[C@H]2O[C@@H](n3cc(C)c(=O)[nH]c3=O)C[C@@H]2O)ccc1OCc1cccc(Cl)c1	-	0	0	-	-	-	-
COc1ccc(NC(=O)C2CCCN(CCCc3ccccc3)C2)cc1OCC(C)C (centres undefined)	0	0	0	80	75	0	?
O=C(CN1C(=O)C2(SCC(=O)N2c2cccc(Cl)c2)c2ccccc21)NC1CCCCC1 (centres undefined)	0	-	-	-	0	-	-
COc1ccc(/C=C/c2nnc(NC(C)=O)s2)cc1	0	0	0	0	0	-	-
COc1ccc(C2N(Cc3ccccc3)CCN2Cc2ccccc2)cc1[N+](=O)[O-]	0	0	0	0	0	0	0
CCOc1ccc(CNCc2c(C(=O)O)n(Cc3ccccc3C)c3cc(OC)ccc23)cc1OC	0	-	-	-	0	-	-
Cc1nc(NCCc2ccccc2)c2nnn(Cc3ccccc3Cl)c2n1	0	0	0	0	0	0	0
O=C(Nc1ccccn1)c1ccc2c(c1)S(=O)(=O)c1ccccc1C2=O	0	0	0	0	0	-	-
CCC(=O)N1CCc2cc(S(=O)(=O)CCC(=O)Nc3nc(C)cs3)ccc21	0	0	0	0	64	0	0
OCCNCC1(O)C2CC3CC(C2)CC1C3 (centres undefined)	0	0	0	0	0	-	-
Clc1ccc(CN2CCN(c3ncccn3)CC2)c(Cl)c1	0	59	79	90	76	?	28µM
CCOc1ccc(NC(=S)NC(=O)Cc2ccccc2)cc1	0	0	0	0	0	-	-
COC(=O)C1=C(c2ccccc2)c2ccccc2S(=O)(=O)N1CC(=O)Nc1cccc(C(C)=O)c1	0	-	-	-	0	-	-
O=C(Cn1ccc2ccccc2c1=O)N1CCN(Cc2ccc3c(c2)OCO3)CC1	0	0	0	0	30.2	0	0
CCn1nc(C(=O)N2CCN(Cc3ccc4c(c3)OCO4)CC2)c2ccccc2c1=O	0	0	0	0	50	0	0
SMILES	D2 PAM-1	D2 PAM-2	D2 ag-1	D2 antag	D2 ag-2	D3 arrestin ag	D2 ag-3
CCOc1ccccc1N1CCN(Cc2ccc(Br)s2)CC1	0	0	0	-	-	0	0
CCC(C)c1ccc(OCC(=O)Nc2cccc(C(=O)Nc3ccc(C(=O)O)cc3)c2)cc1 (centres undefined)	0	0	0	0	64	0	0
CSc1ccccc1NC(=O)c1ccc(CN2CCOCC2)cc1	0	0	0	0	0	-	-
CCOc1ccc(C(=O)c2cn(CC(=O)Nc3cccc(OC)c3)c3cc4c(cc3c2=O)OCCO4)cc1	0	-	-	-	-	-	-
O=C1CC(c2ccc3c(c2)OCO3)c2cc3c(cc2N1)OCO3 (centres undefined)	0	0	0	0	0	-	-
Cc1ccc(OCC(=O)NCCCNC(=O)c2ccc(C)nc2)cc1	-	0	0	0	0	-	-
O=C(Nn1cnnc1)c1ccncc1	0	0	0	0	0	0	0
CCOc1ccc(CCNC(=O)c2sc3nc4n(c(=O)c3c2C)CCCC4)cc1	0	-	-	-	0	-	-
CC1=CC2=NC(=O)CC(C)(C(=O)N(CC(=O)NC(C)(C)C)C3CCCC3)N2C=C1 (centres undefined)	0	0	0	0	0	-	-
O=C(Nc1ccccc1)c1nc[nH]c1C(=O)NCc1ccccc1	0	0	0	0	0	0	0
Cc1ccc(NC(=O)[C@@H]2CCCN2S(=O)(=O)c2ccccc2F)cc1	0	0	0	0	0	-	-
CC(CCc1ccccc1)NCc1ccc(Cl)cc1Cl (centres undefined)	0	0	0	45.0	51.8	0	0
CCOc1ccc(S(=O)(=O)N2CC(=O)Nc3ccccc32)cc1C#N	0	0	0	0	0	-	-
CC(C)OCCCn1c(=O)c2ccccc2n2c(CCC(=O)N3CCN(c4ccccn4)CC3)nnc12	0	0	0	0	67	0	0
COC(=O)c1cc2c(=O)c3ccccc3oc2nc1C	0	0	0	0	0	-	-
CC1CCC(NCCNC(=O)c2ccco2)CC1 (centres undefined)	0	0	0	0	68	0	0
CC(C)(C)C(=O)Nc1ccc(F)cc1[N+](=O)[O-]	0	0	0	0	32	?	0
CCc1nnc(NC(=O)c2cc(=O)c3cc(C)c(C)cc3o2)s1	0	-	-	-	0	-	-
